Experimental data as given in PubChem BioAssay.
Calls of active or inactive are those of the source. Unless noted, the rule behind the calls is not given here.

What was measured:
[1] = compound effects on lung adenocarcinoma cell viability – A549, calcein-AM fluorescence, 48 h, basal, profiling panel (AID 1162); details: higher = more signal; note: test concentration not given here
[2] = compound effects on differentiated 3T3-L1 adipocyte viability – cell-based, 3T3-L1 adipocytes, calcein-AM fluorescence, 48 h, basal, profiling panel (AID 1163); details: 3T3-L1 adipocytes viability, higher = more signal; note: test concentration not given here
[3] = compound effects on hepatocellular carcinoma cell viability – HepG2, calcein-AM fluorescence, 48 h, basal, profiling panel (AID 1164); details: higher = more signal; note: test concentration not given here
[4] = compound effects on multiple myeloma cell viability – MM1S, calcein-AM fluorescence, 48 h, basal, profiling panel (AID 1165); details: higher = more signal;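 note: viability of MM1S multiple myeloma cells under basal unstimulated conditions; test concentration not given here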
[5] = calcein-AM signal in unstimulated myeloma cells – cell-based, calcein-AM fluorescence, 48 h, PK04 Diversity Set, profiling panel (AID 1166); details: RPMI8226 myeloma viability, higher = more signal;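 note: cells grown under basal conditions without added stimulus; test concentration not given here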
[6] = JC-1 mitochondrial signal, unstimulated HepG2 cells – cell-based, JC-1 fluorescence, 24 h, 100 nL compound, profiling panel (AID 1167); details: HepG2 mitochondrial potential, higher = more signal; note: test concentration not given here
[7] = JC-1 mitochondrial signal, unstimulated adipocytes – cell-based, JC-1 fluorescence, 3T3-L1 adipocytes, 24 h, 100 nL compound, profiling panel (AID 1168); details: JC-1 mitochondrial fluorescence, higher = more signal, called active from +8 up or from −8 down; note: test concentration not given here
[8] = JC-1 mitochondrial signal, unstimulated myeloma cells – cell-based, JC-1 fluorescence, RPMI8226, 24 h, 100 nL compound, profiling panel (AID 1169); details: JC-1 mitochondrial potential fluorescence, higher = more signal; note: test concentration not given here
[9] = JC-1 mitochondrial signal, unstimulated MM1S myeloma – cell-based, JC-1 fluorescence, 24 h, 100 nL compound, profiling panel (AID 1170); details: MM1S mitochondrial potential, higher = more signal; note: test concentration not given here
[10] = resazurin metabolic signal in A549 cells – cell-based, resazurin fluorescence, 24 h, PK04 Diversity Set, profiling panel (AID 1171); details: A549 viability, higher = more signal, called active from +8 up or from −8 down; note: test concentration not given here
[11] = resazurin metabolic signal in HepG2 cells – cell-based, resazurin fluorescence, 24 h, PK04 Diversity Set, profiling panel (AID 1172); details: HepG2 viability, higher = more signal; note: test concentration not given here
[12] = budding yeast growth changes without added modifier – OD600, strain BY4716, 24 h, basal condition, primary screen (AID 1173); details: S. cerevisiae BY4716 growth, OD600, 24 h; higher = more signal, called active from +8 up or from −8 down
[13] = viability profiling in MM1S myeloma cells – cell-based, resazurin fluorescence, basal, 24 h, PK04 Diversity Set, profiling panel (AID 1174); details: higher = more signal, called active from +8 up or from −8 down; note: test concentration not given here
[14] = molecular target: Dihydroorotate dehydrogenase (quinone), mitochondrial (Plasmodium falciparum (isolate 3D7)) (UniProt Q08210); assay: inhibition of P. falciparum DHODH – biochemical, C-terminal His tag, absorbance 600 nm, primary screen (AID 1175); details: PfDHODH enzyme, DCIP absorbance 600 nm; higher = more signal, called active from +8 up or from −8 down;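 note: recombinant parasite enzyme with a five histidine tag at its C terminus; test concentration not given here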
Sequence of Dihydroorotate dehydrogenase (quinone), mitochondrial (Plasmodium falciparum (isolate 3D7)) (Q08210 whole entry, looked up): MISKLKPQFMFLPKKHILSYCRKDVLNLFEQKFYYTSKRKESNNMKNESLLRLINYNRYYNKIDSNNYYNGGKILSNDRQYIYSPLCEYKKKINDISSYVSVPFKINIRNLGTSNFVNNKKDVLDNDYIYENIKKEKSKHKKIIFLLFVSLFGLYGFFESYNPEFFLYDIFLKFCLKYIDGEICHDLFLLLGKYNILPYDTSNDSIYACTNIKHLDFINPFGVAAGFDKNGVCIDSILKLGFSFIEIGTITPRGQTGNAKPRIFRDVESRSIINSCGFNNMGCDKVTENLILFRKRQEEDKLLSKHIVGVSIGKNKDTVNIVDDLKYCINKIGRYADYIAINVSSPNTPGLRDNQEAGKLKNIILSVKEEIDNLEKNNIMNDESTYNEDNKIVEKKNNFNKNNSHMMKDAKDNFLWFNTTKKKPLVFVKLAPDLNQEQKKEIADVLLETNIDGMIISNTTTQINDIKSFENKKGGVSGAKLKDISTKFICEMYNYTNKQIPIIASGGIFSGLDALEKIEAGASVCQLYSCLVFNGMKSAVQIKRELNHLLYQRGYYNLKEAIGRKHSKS

[15] = inhibition of PAO1 biofilm formation – strain PAO1, LB-PBS medium, absorbance 600 nm, primary screen (AID 1176); note: test concentration not given here; details: P. aeruginosa PAO1 growth/biofilm, A600, 12 h; higher = more signal
[16] = growth modulation of vineyard yeast isolate – strain RM11-1a, OD600, basal, 24 h, primary screen (AID 1177);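 note: cultures grown under basal conditions with no added stressor; test concentration not given here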; details: S. cerevisiae RM11-1a growth, OD600, 24 h; higher = more signal, called active from +8 up or from −8 down
[17] = growth of efflux-deficient E. coli DRC39 – strain DRC39, OD650, 24 h, E. coli filamentation inducers, primary screen (AID 1178);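 note: growth measured as culture turbidity by optical density at 650 nm; test concentration not given here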; details: E. coli DRC39 acrAB, higher = more signal, called active from +8 up or from −8 down
[18] = growth of efflux-deficient E. coli DRC39 – strain DRC39, OD650, 48 h, E. coli filamentation inducers, primary screen (AID 1179);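 note: screen aims at cell division blockers that make cells filament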; details: E. coli DRC39 delta-acrAB growth, higher = more signal, called active from +8 up or from −8 down
[19] = viability profiling in RPMI8226 myeloma cells – cell-based, resazurin fluorescence, basal, 24 h, PK04 Diversity Set, profiling panel (AID 1180); details: higher = more signal;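 note: RPMI8826 multiple myeloma cell line at 5000 cells per well; test concentration not given here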
[20] = molecular target: E3 ubiquitin-protein ligase XIAP (Homo sapiens) (UniProt P98170); assay: small molecules binding XIAP protein – biophysical, small-molecule microarray, fluorescence 635 nm, primary screen (AID 1181); details: higher = more signal;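 note: score merges 667 nm emission and signal to noise over triplicate slides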
Sequence of E3 ubiquitin-protein ligase XIAP (Homo sapiens) (P98170 whole entry, looked up): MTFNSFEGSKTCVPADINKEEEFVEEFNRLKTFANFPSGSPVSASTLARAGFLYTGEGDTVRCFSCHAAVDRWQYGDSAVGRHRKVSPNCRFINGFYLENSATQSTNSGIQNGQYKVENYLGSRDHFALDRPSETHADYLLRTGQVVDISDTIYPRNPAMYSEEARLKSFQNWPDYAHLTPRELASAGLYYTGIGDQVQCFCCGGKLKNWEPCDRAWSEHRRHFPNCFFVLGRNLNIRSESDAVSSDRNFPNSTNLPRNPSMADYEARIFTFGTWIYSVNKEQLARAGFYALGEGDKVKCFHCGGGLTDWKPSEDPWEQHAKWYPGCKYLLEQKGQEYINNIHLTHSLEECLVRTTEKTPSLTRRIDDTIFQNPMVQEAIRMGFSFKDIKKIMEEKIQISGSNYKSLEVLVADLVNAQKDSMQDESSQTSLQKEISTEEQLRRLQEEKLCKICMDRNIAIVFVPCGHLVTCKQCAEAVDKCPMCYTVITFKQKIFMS

O=C1C[C@]2(c3ccc([N+](=O)[O-])cc3)C(=O)N(C3CC3)c3cc(CO)ccc3[C@H]2N1C1CCCCC1
z-score [1]: -0.164 | z-score [2]: -0.898 | z-score [3]: 0.214 | z-score [4]: -0.464 | z-score [5]: 0.474 | z-score [6]: -1.07 | z-score [7]: -0.185 (inactive) | z-score [8]: -0.691 | z-score [9]: -0.993 | z-score [10]: -0.332 (inactive) | z-score [11]: 0.277 | z-score [12]: 0.462 (inactive) | z-score [13]: -0.0174 (inactive) | composite z-score [14]: -3.75 (inactive) | z-score [15]: 0.475 (inactive) | z-score [16]: 0.3 (inactive) | z-score [17]: 0.0977 (inactive) | z-score [18]: 0.284 (inactive) | z-score [19]: -0.34 | composite z-score [20]: -0.0286

CC1CC/C=C\[C@H]2OC34C=CCN(C(C)(C)C)C(=O)[C@H]3N(CCCO)C(=O)[C@@H]4C2C(=O)O1 (stereo not given in full)
z-score [1]: -0.459 | z-score [2]: 0.0593 | z-score [3]: -0.869 | z-score [4]: 1.15 | z-score [5]: -0.339 | z-score [6]: -0.749 | z-score [7]: -0.274 (inactive) | z-score [8]: -0.0634 | z-score [9]: 0.522 | z-score [10]: -0.0125 (inactive) | z-score [11]: -0.216 | z-score [12]: 1 (inactive) | z-score [13]: -0.32 (inactive) | composite z-score [14]: -0.555 (inactive) | z-score [15]: 0.261 (inactive) | z-score [16]: 0.0605 (inactive) | z-score [17]: -0.282 (inactive) | z-score [18]: -0.52 (inactive) | z-score [19]: 0.276 | composite z-score [20]: -0.02

OCCCC1=CC(c2ccc(CN3CCCC3)cc2)N(Cc2cccc(OC(F)(F)F)c2)CC1 (stereo not given)
z-score [1]: -4.68 | z-score [2]: -0.267 | z-score [3]: -4.99 | z-score [4]: -3.3 | z-score [5]: -3.83 | z-score [6]: -0.125 | z-score [7]: 0.367 (inactive) | z-score [8]: -0.739 | z-score [9]: -2.38 | z-score [10]: 0.194 (inactive) | z-score [11]: -2.32 | z-score [12]: -5.01 (inactive) | z-score [13]: -6.82 (inactive) | composite z-score [14]: -1.2 (inactive) | z-score [15]: 0.318 (inactive) | z-score [16]: 0.195 (inactive) | z-score [17]: -1 (inactive) | z-score [18]: -1.83 (inactive) | z-score [19]: -5.61 | composite z-score [20]: 0.215

COc1ccc(C#Cc2ccc3c(c2)[C@]2(C(=O)N3)[C@H](C(=O)O)[C@H]3C(=O)O[C@H](c4ccccc4)[C@H](c4ccccc4)N3[C@@H]2c2ccccc2OCCO)cc1
z-score [1]: -1.23 | z-score [2]: 1.19 | z-score [3]: -2.52 | z-score [4]: -3.32 | z-score [5]: -4.18 | z-score [6]: -3.99 | z-score [7]: 2.1 (inactive) | z-score [8]: -0.823 | z-score [9]: -1.3 | z-score [10]: -0.435 (inactive) | z-score [11]: -0.638 | z-score [12]: 0.0196 (inactive) | z-score [13]: -2.53 (inactive) | composite z-score [14]: -3.86 (inactive) | z-score [15]: 3.23 (inactive) | z-score [16]: 2.48 (inactive) | z-score [17]: 0.761 (inactive) | z-score [18]: -0.183 (inactive) | z-score [19]: -5.64 | composite z-score [20]: 0.013

C[N+](C)(C)CCCCNC(=O)[C@H]1C[C@H]2C(=O)N[C@@H](Cc3ccccc3)C(=O)N2[C@H]1c1cccc(OCCO)c1
z-score [1]: -0.52 | z-score [2]: -0.878 | z-score [3]: -0.097 | z-score [4]: 0.135 | z-score [5]: -0.748 | z-score [6]: -0.559 | z-score [7]: -0.318 (inactive) | z-score [8]: 0.0888 | z-score [9]: -0.4 | z-score [10]: -0.967 (inactive) | z-score [11]: -3.26 | z-score [12]: 1.07 (inactive) | z-score [13]: -0.476 (inactive) | composite z-score [14]: -30.8 (active) | z-score [15]: 0.544 (inactive) | z-score [16]: 0.103 (inactive) | z-score [17]: 0.548 (inactive) | z-score [18]: 0.779 (inactive) | z-score [19]: -0.863 | composite z-score [20]: 0.459

CN1C(=O)C2C(C3CC3)C=C3CN(Cc4cccc(Cl)c4)[C@@H]([C@@H](O)Cc4ccccc4)C3C2C1=O (stereo not given in full)
z-score [1]: 1.19 | z-score [2]: 0.638 | z-score [3]: 0.506 | z-score [4]: -1.81 | z-score [5]: -2.67 | z-score [6]: 1.24 | z-score [7]: -0.424 (inactive) | z-score [8]: -0.426 | z-score [9]: -0.939 | z-score [10]: 0.43 (inactive) | z-score [11]: 0.313 | z-score [12]: -1.83 (inactive) | z-score [13]: 0.076 (inactive) | composite z-score [14]: -0.0831 (inactive) | z-score [15]: 0.601 (inactive) | z-score [16]: 0.248 (inactive) | z-score [17]: 0.942 (inactive) | z-score [18]: 0.588 (inactive) | z-score [19]: -0.0321 | composite z-score [20]: -0.0264

COC(=O)[C@@]1(Cc2ccc(F)cc2)[C@H]2c3cc(C(=O)N4CCCC4)n(CCc4ccccn4)c3C[C@H]2CN1C(=O)c1ccccc1
z-score [1]: 0.19 | z-score [2]: -0.0629 | z-score [3]: 0.278 | z-score [4]: -0.118 | z-score [5]: -0.431 | z-score [6]: 1.98 | z-score [7]: -0.962 (inactive) | z-score [8]: -0.815 | z-score [9]: -0.515 | z-score [10]: 0.182 (inactive) | z-score [11]: -0.386 | z-score [12]: 0.842 (inactive) | z-score [13]: -0.232 (inactive) | composite z-score [14]: 0.224 (inactive) | z-score [15]: 0.647 (inactive) | z-score [16]: 0.564 (inactive) | z-score [17]: -0.803 (inactive) | z-score [18]: -0.588 (inactive) | z-score [19]: -0.102 | composite z-score [20]: 0.0853

CCCCCCc1nc(-c2ccc(-c3ccc(Cl)c(Cl)c3)o2)cc2c1[Si](C(C)C)(C(C)C)OC2
z-score [1]: -0.567 | z-score [2]: 1.84 | z-score [3]: -0.0442 | z-score [4]: -3 | z-score [5]: -4.4 | z-score [6]: -1.24 | z-score [7]: 0.771 (inactive) | z-score [8]: -0.934 | z-score [9]: -1.23 | z-score [10]: 1.19 (inactive) | z-score [11]: 0.373 | z-score [12]: -7.31 (inactive) | z-score [13]: -0.273 (inactive) | composite z-score [14]: -1.97 (inactive) | z-score [15]: -0.558 (inactive) | z-score [16]: -0.878 (inactive) | z-score [17]: 0.522 (inactive) | z-score [18]: 0.395 (inactive) | z-score [19]: -0.151 | composite z-score [20]: -0.0233
